Compound activity: PubChem BioAssay, several laboratories
Hits are enriched below; roughly 4.6% of the tested compounds scored in any of these assays.
TIM10 inh: inhibits growth of TIM10 yeast strain; S. cerevisiae TIM10 strain growth, BacTiter-Glo luminescence, 24 h; 330,000 tested, 1.4% active; inhibition, % at 10 µM; AID 463195;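 active = inhibition of 40% or more at the single tested concentration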;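 also: wild-type TIM10 isogenic control strain grown at permissive 25 °C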
tim10-1 inh: inhibits growth of tim10-1 mutant yeast; S. cerevisiae tim10-1 ts strain growth, BacTiter-Glo, 24 h; inhibition, % at 20 µM; 330,000 tested, 2.2% active;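 active = inhibition of at least 40%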;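 also: mutant grown at 25 °C; 0% = DMSO wells with yeast and 100% = wells holding no yeast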
SKKanGAS inh: inhibitors of SKKanGAS S. pyogenes growth in kanamycin (SK-promoter or general growth effect). AID 1662. inhibition, % at 7.5 µM. 300,000 tested, 1.3% active. BacTiter-Glo, 6 h;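 active = mean replicate score, as percent of positive control median, at least 50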;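 also: strain carries kanamycin resistance gene driven by streptokinase promoter and grows in 40 µg/ml kanamycin; loss of luminescence reflects streptokinase promoter inhibition or plain growth inhibition; 0% = median of DMSO wells and 100% = positive control at its reference dose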
NALP3 yeast inh: blocks the NALP3 inflammasome reconstituted in yeast; Yeast reconstituted NLRP3/ASC/caspase-1, beta-gal luminescence, 24 h; inhibition, % at 10 µM; 330,000 tested, 0.39% active; AID 2825;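 active = inhibition of 50% or more; inactive = inhibition below 50%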;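 also: plate controls were induced DMSO wells for no effect and uninduced yeast grown without galactose for full effect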
tim23-1 inh: tim23-1 yeast growth inhibition; 330,000 tested, 1.3% active; S. cerevisiae tim23-1 growth, BacTiter-Glo luminescence, 24 h; inhibition, % at 20 µM;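 active = growth inhibition of the mutant yeast at or above 50%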;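 also: temperature-sensitive mutant grown at 25 °C; plate controls were DMSO-treated mutant yeast for no effect and medium wells lacking yeast for full effect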
tim23-1 conf: confirmation of tim23-1 mutant yeast growth inhibitors. shares compounds with tim23-1 inh. S. cerevisiae tim23-1 growth, BacTiter-Glo luminescence, 24 h. inhibition, % at 20 µM. 4,400 tested, 83% active. AID 463218;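 active = inhibition above about 39% in either of two replicate wells at 20 µM, limit read from the data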;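 also: temperature-sensitive tim23-1 mutant grown at 25 °C; 0% = DMSO wells with yeast and 100% = medium wells without yeast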
Starred values were filed as active, the others as inactive; ! = not confirmed by another sample.

`COc1cc(NC(=O)c2ccc(=O)[nH]n2)cc(OC)c1OC` gave TIM10 inh -16, tim10-1 inh 7, SKKanGAS inh 1, NALP3 yeast inh 17 and tim23-1 inh 4.
For CCn1c(-c2cc(-c3cc(C)ccc3C)nc3ccccc23)n[nH]c1=S the results were TIM10 inh 1, tim10-1 inh 13, SKKanGAS inh 23, NALP3 yeast inh 0 and tim23-1 inh 26.
`O=C(O)c1ccccc1N=Cc1c(O)n(-c2nccs2)c(=O)c2ccccc12` gave TIM10 inh -6, tim10-1 inh -8, SKKanGAS inh -10, NALP3 yeast inh 7 and tim23-1 inh 13.
`C=CCc1ccccc1OCC(=O)N/N=C/c1ccc(OC(C)=O)cc1OC(C)=O` gave TIM10 inh 36, tim10-1 inh 20, SKKanGAS inh 14, NALP3 yeast inh 22, tim23-1 inh 63* and tim23-1 conf 55*.
Screening Cc1cccc(OCC(=O)N(Cc2ccco2)c2c(N)n(Cc3ccccc3)c(=O)[nH]c2=O)c1 returned TIM10 inh 8, tim10-1 inh -2, NALP3 yeast inh 5, tim23-1 inh 51* and tim23-1 conf 23.
`Cc1ccc(C)n1-c1ccc(NC(=O)c2ccccc2)cc1` gave TIM10 inh -9, tim10-1 inh 13, SKKanGAS inh 8, NALP3 yeast inh 4 and tim23-1 inh 26.
For CC1=CC(=O)c2ccccc2C1=O the results were TIM10 inh 7, tim10-1 inh 18, SKKanGAS inh -3, NALP3 yeast inh -13, tim23-1 inh 51*! and tim23-1 conf 63*.
`COc1cc2ccccc2cc1C(=O)Nc1ccc(C)cc1` gave TIM10 inh 0, tim10-1 inh -4, SKKanGAS inh -2, NALP3 yeast inh 41, tim23-1 inh 59* and tim23-1 conf 64*.
Cc1ccc(-c2cc(-c3ccco3)c3c(N)c(C(=O)NN)oc3n2)cc1 was read as TIM10 inh 7, tim10-1 inh 23, SKKanGAS inh 27, NALP3 yeast inh 2 and tim23-1 inh 30.
For CC(=O)Oc1ccc(N2C(=O)c3cccc4c([N+](=O)[O-])ccc(c34)C2=O)cc1 the results were TIM10 inh 39, tim10-1 inh 29, SKKanGAS inh 12, NALP3 yeast inh 15, tim23-1 inh 67* and tim23-1 conf 57*.
Screening Cc1ccc(C(=O)Nc2nc(-c3cccnc3)cs2)o1 returned TIM10 inh 4, tim10-1 inh -11, SKKanGAS inh -4, NALP3 yeast inh 7 and tim23-1 inh -4.
COC(=O)c1ccccc1NC(=O)c1ccccc1OC was read as TIM10 inh 0, tim10-1 inh 37, SKKanGAS inh -3, NALP3 yeast inh 35, tim23-1 inh 51* and tim23-1 conf 32.
CCOc1ccc(C(=O)COC(=O)Cn2cnc3c2c(=O)n(C)c(=O)n3C)cc1 was read as TIM10 inh 12, tim10-1 inh -2, NALP3 yeast inh 3 and tim23-1 inh 14.
Screening COC(=O)c1ccc(SCC(=O)NCc2ccccc2)c([N+](=O)[O-])c1 returned TIM10 inh 14, tim10-1 inh 1, SKKanGAS inh -2, NALP3 yeast inh 4 and tim23-1 inh 1.
Screening COc1cccc2c1C(=O)C=C(C)C2=O returned TIM10 inh 30, tim10-1 inh 27, SKKanGAS inh 8, NALP3 yeast inh 13, tim23-1 inh 50* and tim23-1 conf 47*.
Screening C[C@H](NC(=O)c1ccco1)C(=O)NNC(=O)c1ccc(F)cc1 returned TIM10 inh -6, tim10-1 inh -9, NALP3 yeast inh 15 and tim23-1 inh -4.
`CCCCn1c(N)c(N(CCC(C)C)C(=O)c2ccc3c(c2)OCO3)c(=O)[nH]c1=O` gave TIM10 inh 9, tim10-1 inh 23, SKKanGAS inh -1, NALP3 yeast inh 10, tim23-1 inh 62* and tim23-1 conf 58*.
CCC1CCc2sc(C(=O)NCC3CCCO3)cc2C1 (centres undefined) was read as TIM10 inh 7, tim10-1 inh 11, NALP3 yeast inh 27, tim23-1 inh 51* and tim23-1 conf 38.
Screening CC(C)(C)C(=O)N1CCN(c2ncnc3scc(-c4ccccc4)c23)CC1 returned TIM10 inh 26, tim10-1 inh 31, SKKanGAS inh 7, NALP3 yeast inh 13, tim23-1 inh 51* and tim23-1 conf 29.
`CC(C)(C)SCCNC(=O)c1ccc(Cl)c([N+](=O)[O-])c1` gave TIM10 inh 9, tim10-1 inh 34, SKKanGAS inh -12, NALP3 yeast inh 34, tim23-1 inh 53* and tim23-1 conf 29.
Screening O=C(OCc1c(-c2ccccc2)ncc2ccccc12)c1ccco1 returned TIM10 inh 28, tim10-1 inh 24, NALP3 yeast inh 37, tim23-1 inh 55* and tim23-1 conf 40.
Screening Fc1ccccc1-c1nc(NCc2ccccc2)c2ccccc2n1 returned TIM10 inh 6, tim10-1 inh 35, SKKanGAS inh -1, NALP3 yeast inh 11, tim23-1 inh 50* and tim23-1 conf 38.
Screening O=C1CC(Sc2ncccn2)C(=O)N1c1ccccc1 (centres undefined) returned TIM10 inh 10, tim10-1 inh 20, SKKanGAS inh 5, NALP3 yeast inh 3 and tim23-1 inh 22.
Screening O=c1oc(-c2ccc([N+](=O)[O-])cc2)nc2ccc(O)cc12 returned TIM10 inh 14, tim10-1 inh 21, SKKanGAS inh -2, NALP3 yeast inh 19, tim23-1 inh 52* and tim23-1 conf 65*.
Screening CCN(C(=O)CSc1nc2ccc(Cl)cc2[nH]1)C1CCS(=O)(=O)C1 (centres undefined) returned TIM10 inh -1, tim10-1 inh -6, NALP3 yeast inh 16 and tim23-1 inh -8.
`O=C(O)c1ccc(/C=C/c2nc3sc4c(c3c(=O)[nH]2)CCC4)cc1` gave TIM10 inh 8, tim10-1 inh 3, SKKanGAS inh 19, NALP3 yeast inh -5 and tim23-1 inh -11.
CC(=O)n1c(=O)oc2ccccc21 was read as TIM10 inh -1, tim10-1 inh -9, SKKanGAS inh 11, NALP3 yeast inh 2 and tim23-1 inh 4.
`CCCCn1c(N)c(N(CCC(C)C)C(=O)C2=COCCO2)c(=O)[nH]c1=O` gave TIM10 inh 1, tim10-1 inh -11, SKKanGAS inh 0, NALP3 yeast inh 13 and tim23-1 inh -6.
Screening COCCNc1c2c(nc3c(-c4ccccc4)c(C)nn13)CCCC2 returned TIM10 inh 23, tim10-1 inh 32, SKKanGAS inh 1, NALP3 yeast inh 6, tim23-1 inh 50* and tim23-1 conf 38.
Screening OC[C@@H]1[C@@H](c2ccccc2)C(c2ccc(F)cc2)=NN1c1ccccc1 returned TIM10 inh 4, tim10-1 inh 25, tim23-1 inh 56* and tim23-1 conf 45*.
